The structures appear in SMILES notation. Where “and” joins values, the source holds several entries; their conditions need not be identical. Equal entries are not always repeated. Records with an inconclusive call do not appear. More than one record can exist for a structure, and the calls need not agree. Calls of active or inactive are those of the source. Rule for the calls: active = hit-call score of the fitted dose curve at least 0.9, where 1 is the maximum; inconclusive = response in the unintended direction; inactive = score below 0.9.

Results on 37 molecules are retold here after PubChem BioAssay (EPA / NIEHS).

The nature of the test: TOX21_p53_BLA_p3_viability: Viability Assessment in the Tox21 HCT-116 p53 Agonism Beta-lactamase Assay, Phase 3 (AID 2283593).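 Note: cells exposed to compound for 16 h before reading.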 An excerpt:
TOX21_p53_BLA_p3 is a cell-based, single-readout assay that uses HCT116, a human intestinal cell line, […] in a 1536-well plate.TOX21_p53_BLA_p3_viability is an assay readout measuring cellular ATP content and detected with CellTiter-Glo Luciferase-coupled ATP quantitation.TOX21_p53_BLA_p3_viability used a type of viability reporter where loss-of-signal activity can be used to understand changes in the cell viability. Furthermore, this assay endpoint can be referred to as a secondary readout, because this assay has produced multiple assay endpoints where this one serves a viability function. To generalize the intended target to other relatable targets, this assay endpoint is annotated to the cell cycle intended target family, where the subfamily is cytotoxicity.
Thawing Method: Place 14 mL of pre-warmed thaw medium into a 15 mL of conical tub. Remove the vial of cells to be thawed from liquid nitrogen and thaw rapidly by placing at 37C in a water bath with gentle agitation for 1-2 minutes. Decontaminate the vial by wiping with 70% ethanol before opening in a biological safety cabinet. Transfer the vial contents drop-wise into 14 mL of thaw medium in a sterile 15-mL conical tub. Centrifuge cells at 900 rpm for 4 minutes and resuspend in thaw medium. Transfer contents to the T75 tissue culture flask containing Thaw Medium and place flask in a humidified 37C/5% CO2 incubator. Switch to growth medium at first passage.Propagation Method: Aspirate medium, rinse once in DPBS, add 0.25% Trypsin/EDTA and swirl to coat the cell evenly. Add an equal volume of Growth Medium to inactivate Trypsin after 2-3 minutes incubation at 37C. Centrifuge cells at 900 rpm for 4 minutes and resuspend in growth medium. Cell should be passage or fed at least twice a week.Assay Protocol: Harvest cells from culture in growth medium and resuspend in assay medium. 2.2 Dispense 4000 cells/5 uL/well into 1536-well black/clear bottom plates using a Multidrop dispenser. After the cells were incubated at 37C for 5 hours, 23 nL of compounds dissolved in DMSO were transferred to the assay plate by a PinTool resulting in a 217-fold dilution. Incubate the plates for 16 hours at 37C, 5% CO2. Add 1 uL of 6X LiveBLAzer FRET B/G (CCF4-AM) Substrate Mixture to each well using a BioRAPTR dispenser and incubate the plates at room temperature for 2 hours. Measure fluorescence intensity at 460 and 530 nm emission and 405 nm excitation by an Envision detector. Data is expressed as the ratio of 460nm/530nm emissions. Add 4 uL of Cell-titer Glo to each well using BioRAPTR and incubate the plates at room temperature for […]. For cell viability readout that measures cytotoxicity, 4 ul/well of CellTiter-Glo reagent was added into the assay plates using a Flying Reagent Dispenser. After 30 min incubation at room temperature, the luminescence intensity in the plates was measured using a ViewLux plate reader.
With `CCCCCCC(=O)O`, the call was inactive.
`CCN(CC)CCNc1ccc(CNC=O)c2sc3ccc(OC)cc3c(=O)c12`: the outcome was inactive.
On the same count and under the same terms, in the case of `CC[C@H](c1ccc(O)cc1)[C@@H](CC)c1ccc(O)cc1` it was “inactive”; in that of `CCc1nn(C2CCCCC2)c2cc(C3(C#N)CCC(C(=O)O)CC3)ccc12` (stereo not given), “inactive”.
For `CC(=O)NC1(c2cccc(F)c2)CCN(CC[C@@]2(c3ccc(Cl)c(Cl)c3)CN(c3ccccc3)C(=O)CO2)CC1`, the half-maximal activity concentration (AC50) is 66.9 µM (active).
Consider `OC1CCC(C2CCCCC2)CC1` (stereo not given), for which the molecule was classed as inactive.
On the same count and under the same terms, to `c1ccc2c(c1)Cc1ccccc1-2` belongs “inactive”.
Turning to `CC(C)(C)CC(C)(C)c1ccc(O)c(-n2nc3ccccc3n2)c1`, the call was inactive and the concentration at half-maximal activity (AC50) is 38.6 µM (active).
Turning to `CC(O)CO` (stereo not given), the call was inactive.
For `CN1CCN(c2ccccc2/C=C2\SCCN(c3ccc(Cl)c(Cl)c3)C2=O)CC1`, the AC50 is 77.6 µM (active).
Regarding `CC(C)(C)c1ccc(O)c(C(C)(C)C)c1`, the AC50 is 63.6 µM (active) and 86.7 µM (active).
For the molecule `CCCCCCCCCCCCCC[N+](C)(C)C`, the molecule was classed as inactive and the AC50 is 37.5 µM (active).
For `CCCOC(=O)c1ccc(O)cc1`, the outcome was inactive.
Regarding `O=C1OC2(c3ccccc31)c1cc(Br)c(O)c(Br)c1Oc1c2cc(Br)c(O)c1Br`, the result was inactive.
For `O=[N+]([O-])c1ccc(O)cc1`, the call was inactive.
The same measure, in the same setting: in the case of `CC(C)(C)c1cc(C(C)(C)C)c(O)c(C(C)(C)C)c1` it was “inactive”.
Take `Cc1oc(-c2ccccc2)nc1CCOc1ccc(C[C@H](Nc2ccccc2C(=O)c2ccccc2)C(=O)O)cc1`: the AC50 is 10.7 µM (active).
Still for that read-out and setting: to `CCCCCCCCCCCCN1CCCC1=O` belongs 69.8 µM (active).
With `CC#C[C@]1(O)CC[C@H]2[C@@H]3CCC4=CC(=O)CCC4=C3[C@@H](c3ccc(N(C)C)cc3)C[C@@]21C`, the molecule was classed as inactive.
Still for that read-out and setting: in the case of `COC(=O)CCCCC(=O)OC` it was “inactive”; in that of `CCC(C)(C)C1CCC(O)CC1` (stereo not given), “inactive”; in that of `CN(C)C=O`, “inactive”.
The same measure, in the same setting: in the case of `C=C(C)C(=O)OCCC(F)(F)C(F)(F)C(F)(F)C(F)(F)C(F)(F)C(F)(F)F` it was “inactive”.
Take `COc1ccc([N+](=O)[O-])cc1N`: the molecule was called inactive.
Same read-out and setting: to `Cc1ccc(S(=O)(=O)O)c(C)c1` belongs “inactive”.
On to `Cc1cc(CCN2CCN(c3nsc4ccccc34)CC2)cc2c1NC(=O)CC2(C)C`, for which the AC50 was 19.9 µM (active).
For the molecule `CC1=C(/C=C/C(C)=C/C=C/C(C)=C/C(=O)O)C(C)(C)CCC1`, the AC50 was 47.8 µM (active) and the result was inactive.
As for `O=C(O)Cc1cc(I)c(Oc2cc(I)c(O)c(I)c2)c(I)c1`, the AC50 was 46.1 µM (active).
Take `CC(C)(C)c1cccc(C(C)(C)C)c1O`: the outcome was inactive.
Regarding `CCCOc1sc(C(=O)N2CCC(c3cc(CN)ccc3F)CC2)c(C)c1Br`, the AC50 is 80 µM (active).
Turning to `Oc1cccc(O)c1`, the molecule was called inactive.
Take `CCc1ccc(CCOc2ccc(CC3SC(=O)NC3=O)cc2)nc1` (stereo not given): the call was inactive.
On to `Oc1cc2ccccc2c2ccccc12`, for which the AC50 is 14.5 µM (active).
In the case of `CCCCCCCCCCCCCCCS(=O)(=O)Oc1ccccc1`, the outcome was inactive.
Same read-out and setting: in the case of `CC(=O)CC(C)(C)O` it was “inactive”.
On the same count and under the same terms, to `C[C@@H]1C[C@H]2[C@@H]3CCC4=CC(=O)C=C[C@]4(C)[C@@]3(F)[C@@H](O)C[C@]2(C)[C@@]1(O)C(=O)COP(=O)(O)O` belongs “inactive”; to `c1ccc2cc3c(ccc4ccccc43)cc2c1`, “inactive”.

The term AC50 denotes the concentration giving half of the maximal activity seen.
